# Reference: PubChem BioAssay AID651692 (Broad Institute, 2012)
# Entries with a potency or affinity are not part of this list. A number with no mark means an inactive call.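 How the source made its calls: active means fitted half-maximal concentration for loss of cell signal no higher than twice the top valid tested concentration; inconclusive means flat curve at 30 to 70% inhibition, or poor fit; inactive means flat within 30%, signal rise, or potency above limit.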
# Assay: cytotoxicity toward MDA-MB-231 breast cancer cells – cell-based, CellTiter-Glo luminescence, cherry-pick, cytotoxicity control for RAD54 inhibitor project, dose response (AID 651692);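 further: 0% = median of sample compound wells and -100% = staurosporine control wells; more negative values mean stronger loss of viable cell signal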
# Conditions: MDA-MB-231 viability, 24 h; series mostly up to 26 µM; activity change, negative = growth inhibition: at the top concentration
row,SMILES,"activity change, negative = growth inhibition"
1,CCN(CC)CCNC(=O)c1cc2c(-c3ccc(Cl)cc3)nn(C)c2s1,-19.8%
2,COc1ccc(-c2cnc3c(NC(C)=O)cc(-c4cccc(C(=O)NCCN(C)C)c4)cn23)cc1OC,-9.16%
3,COc1ccccc1C1=NOC(Cn2c(NCCCO)nc3c2c(=O)n(C)c(=O)n3C)C1 (stereo not given),3.77%
4,C=CCc1ccccc1OCC(O)CN1CCN(CCN2C(=O)c3cccc4cccc(c34)C2=O)CC1 (stereo not given),-13.7%
5,O=C(NN1CCOCC1)c1cc(-c2ccc(Cl)c(Cl)c2)nc2ccccc12,0.843%
6,CN1CCN(c2ccc(CNC(=O)C3Cc4c(-c5ccc(Cl)cc5)ccnc4O3)cc2)CC1 (stereo not given),5.92%
7,CCCCN(CC)CCCNC(=O)c1cc2c(-c3ccc(OC)c(OC)c3)nn(C)c2s1,5.82%
8,COc1ccc(-c2nc(NCCCN(C)C)c3ccccc3n2)cc1,0.045%
9,CN1CCc2[nH]c3ccc(C(=O)NN)cc3c2C1,-1.61%
10,CC(C)NC1CCC(Nc2ccnc3cc(Cl)ccc23)CC1 (stereo not given),2.57%
11,COc1ccc(CCn2c(=N)c(C(=O)NCCN3CCOCC3)cc3c(=O)n4cccc(C)c4nc32)cc1OC,-11.8%
12,COc1ccc(Nc2nc(NCC3CCCO3)c3ccccc3n2)c(OC)c1 (stereo not given),6.96%
13,CCN(CC)Cc1cc(Nc2ccnc3cc(Cl)ccc23)ccc1O,-5.39%
14,CCCN(CCC)CCCNC(=O)c1cc2cc3ccc(OC)cc3nc2o1,2.73%
15,CN(C)CCNc1cc(-c2ccncc2)nc2ccccc12,13.6%
16,CN(C)CCOc1nc(-c2ccccc2)nc2c1oc1ccccc12,-10.9%
17,Cc1ccc(-c2nc(NCCN(C)C)c3ccccc3n2)cc1,1.78%
18,CC(=O)Nc1ccc2cc3ccc(NC(C)=O)cc3nc2c1,-1.22%
19,Cc1ccc2nc(Cl)c3cc(C(=O)NCCCN4CCCC4)sc3c2c1,-15.8%
20,Cc1ccnc(SCC(=O)Nc2sc3c(c2C#N)CCC(C(C)(C)C)C3)n1 (stereo not given),2.74%

row,SMILES,"activity change, negative = growth inhibition"
1,O=S(=O)(c1ccc(-c2nnc(SCc3ccccc3)o2)cc1)N1CCCC1,0.546%
2,COc1ccccc1Nc1nc(NCC2CCCO2)c2ccccc2n1 (stereo not given),5.68%
3,COc1ccccc1NC(=O)Cn1nnc2sc3c(c2c1=O)CC(C)(C)OC3,3.04%
4,CCCCN(CC)CCNC(=S)Nc1ccc2nc(N3CCN(C)CC3)cc(C)c2c1,-2.61%
5,COc1cccc2sc3ccc(NCCC4CCCN4C)cc3c(=O)c12 (stereo not given),-11.6%
6,CCN1CCc2c(sc(NC(=O)c3ccc(C(=O)c4ccccc4)cc3)c2C(N)=O)C1,-14.2%
7,CN(C)CCCNc1nc2cc(-c3ccc4c(ccn4C)c3)sc2c(=O)n1C,-4.29%
8,CCCN(CCC)c1nc(-c2ccccn2)nc2ccccc12,-1.83%
9,COc1ccc(Cc2c(-c3ccc(OC)c(OC)c3)nc3c(C)cc(Br)cn23)c(C)c1,16.1%
10,COc1cccc(-c2cc3nc(NCCN4CCCC4)n(C)c(=O)c3s2)c1,-7.44%
11,O=C1C(c2ccc(F)cc2)N(C2CCCCC2)C(=O)CN1C1CCCC1 (stereo not given),0.336%
12,CN1CCN(CCCNC(=O)c2cc3c(=O)oc4ccccc4c3s2)CC1,2.62%
13,COc1ccccc1NC(=O)CNC(=O)c1ccccc1,12.8%
14,Cc1ccc(-c2nc(N3CCN(C)CC3)c3ccccc3n2)cc1,-0.384%
15,COc1cccc2sc3cc(NCC[C@@H]4CCCN4C)ccc3c(=O)c12,2.12%
16,OCCN1CCN(c2ncnc3c2sc2nc(N4CCOCC4)c4c(c23)CCC4)CC1,2.58%
17,Nc1ccc(-c2nc3c(ccc4ccccc43)[nH]2)cc1,11.9%
18,CN(C)CCNc1ncnc2sc(-c3ccccc3)cc12,-2.01%
19,CN1CCN(CC(=O)Nc2nc(-c3c[nH]c4ccccc34)cs2)CC1,0.076%
20,c1ccc2c(c1)[nH]c1c(N3CCN(C4CCCCC4)CC3)ncnc12,4.07%
